{"source": "the supplement of paper PMC11634586", "note": "Counter-ions that a name gives are not always drawn."}
{"test_system": "NCI-H1688", "experiment": "inhibition of cell viability relative to untreated control (fraction); higher = stronger growth inhibition, active = 0.5 or more", "details": "30 µM; 24 h", "summary_of_the_method": "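NCI-H1688 small cell lung cancer cells were seeded at 3 × 10^3 cells/well in 96-well plates and treated 24 h later with a natural compound library (TargetMol) at 30 µM for 24 h, at 37°C with 5% CO2. Viability was read in triplicate with Cell Counting Kit-8 as absorbance at 450 nm. Inhibition of cell viability is expressed as a fraction, derived from viability normalised to the untreated control.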"}
{"molecule": "COc1ccc(C(C)=O)c(O)c1", "note": "[Paeonol]", "inhibition of cell viability": "0.0334 (inactive)"}
{"molecule": "C=CCSC[C@H](N)C(=O)O", "note": "[S-allyl-L-cysteine]", "inhibition of cell viability": "-0.0574 (inactive)"}
{"molecule": "COc1ccc2cc3[n+](cc2c1OC)CCc1cc2c(cc1-3)OCO2", "note": "[Berberine hydrochloride]", "inhibition of cell viability": "-0.108 (inactive)"}
{"molecule": "COc1cc2c(cc1O)[C@@H](Cc1ccc(O)c(Oc3ccc(C[C@@H]4c5cc(OC)c(OC)cc5CCN4C)cc3)c1)N(C)CC2", "note": "[Daurisoline]", "inhibition of cell viability": "0.977 (active)"}
{"molecule": "C/C=C\\c1ccc(OC)cc1", "note": "[cis-Anethol]", "inhibition of cell viability": "-0.182 (inactive)"}
{"molecule": "CC[C@H](C)[C@H](N)C1=N[C@H](C(=O)N[C@@H](CC(C)C)C(=O)N[C@H](CCC(=O)O)C(=O)N[C@H](C(=O)N[C@H]2CCCCNC(=O)[C@H](CC(N)=O)NC(=O)[C@@H](CC(=O)O)NC(=O)[C@H](Cc3cnc[nH]3)NC(=O)[C@@H](Cc3ccccc3)NC(=O)[C@H]([C@@H](C)CC)NC(=O)[C@@H](CCCN)NC2=O)[C@@H](C)CC)CS1", "note": "[Bacitracin]", "inhibition of cell viability": "-0.0913 (inactive)"}
{"molecule": "CC[C@H]1OC(=O)[C@H](C)[C@@H](O[C@H]2C[C@@](C)(OC)[C@@H](O)[C@H](C)O2)[C@H](C)[C@@H](O[C@@H]2O[C@H](C)C[C@H](N(C)C)[C@H]2O)[C@](C)(O)C[C@@H](C)[C@@H]2N[C@@H](COCCOC)O[C@H]([C@H]2C)[C@]1(C)O", "note": "[Dirithromycin]", "inhibition of cell viability": "0.0389 (inactive)"}
{"molecule": "O[C@H]1[C@H](O)[C@@H](O)[C@H](O)[C@@H](O)[C@H]1O", "note": "[Inositol]", "inhibition of cell viability": "-0.137 (inactive)"}
{"molecule": "CC1(C)CC[C@]2(C(=O)O)CC[C@]3(C)C(=CC[C@@H]4[C@@]5(C)CC[C@H](O)[C@@](C)(CO)[C@@H]5CC[C@]43C)[C@@H]2C1", "note": "[Hederagenin]", "inhibition of cell viability": "0.274 (inactive)"}
{"molecule": "CC1(C)CC[C@]2(C(=O)O)[C@H](O)C[C@]3(C)C(=CC[C@@H]4[C@@]5(C)CC[C@H](O)C(C)(C)[C@@H]5CC[C@]43C)[C@H]2C1", "note": "[Echinocystic acid]", "inhibition of cell viability": "0.139 (inactive)"}
{"molecule": "N[C@@H](CCC(=O)N[C@@H](CS)C(=O)NCC(=O)O)C(=O)O", "note": "[Glutathione]", "inhibition of cell viability": "-0.00752 (inactive)"}
{"molecule": "C=C[C@H]1CN2CC[C@H]1C[C@H]2[C@H](O)c1ccnc2ccc(OC)cc12", "note": "[Quinine]", "inhibition of cell viability": "0.162 (inactive)"}
{"molecule": "C[C@H](CCC(=O)O)[C@H]1CC[C@H]2[C@@H]3C(=O)C[C@@H]4CC(=O)CC[C@]4(C)[C@H]3CC(=O)[C@]12C", "note": "[Dehydrocholic acid]", "inhibition of cell viability": "-0.142 (inactive)"}
{"molecule": "COC1=C(OC)C(=O)C(C/C=C(\\C)CC/C=C(\\C)CC/C=C(\\C)CC/C=C(\\C)CC/C=C(\\C)CC/C=C(\\C)CC/C=C(\\C)CC/C=C(\\C)CC/C=C(\\C)CCC=C(C)C)=C(C)C1=O", "note": "[Coenzyme Q10 (CoQ10)]", "inhibition of cell viability": "-0.0281 (inactive)"}
{"molecule": "C[C@H]1[C@H](C)CC[C@]2(C(=O)O)CC[C@]3(C)C(=CC[C@@H]4[C@@]5(C)C[C@@H](O)[C@H](O)[C@@](C)(CO)[C@@H]5CC[C@]43C)[C@H]12", "note": "[Asiatic acid]", "inhibition of cell viability": "0.00351 (inactive)"}
{"molecule": "C/C1=C2N=C(/C=C3N=C(/C(C)=C4\\[N-]C(C(CC(N)=O)C4(C)CCC(=O)NCC(C)OP(=O)([O-])OC4C(CO)OC(n5cnc6cc(C)c(C)cc65)C4O)C4(C)N=C1C(CCC(N)=O)C4(C)CC(N)=O)C(CCC(N)=O)C\\3(C)C)C(CCC(N)=O)C/2(C)CC(N)=O.[CH3-].[Co+3]", "note": "(stereo not given) [Methylcobalamin]", "inhibition of cell viability": "0.0835 (inactive)"}
{"molecule": "C[C@H](CCC(=O)NCCS(=O)(=O)O)[C@H]1CC[C@H]2[C@@H]3[C@@H](O)C[C@@H]4C[C@H](O)CC[C@]4(C)[C@H]3CC[C@]12C", "note": "[Tauroursodeoxycholic Acid]", "inhibition of cell viability": "0.00688 (inactive)"}
{"molecule": "O=c1cc(-c2ccc(O)cc2)oc2cc(O)cc(O)c12", "note": "[Apigenin]", "inhibition of cell viability": "0.487 (inactive)"}
{"molecule": "CNC1CCCN(c2c(F)cc3c(=O)c(C(=O)O)cn(C4CC4)c3c2OC)C1", "note": "(stereo not given) [Balofloxacin]", "inhibition of cell viability": "0.118 (inactive)"}
{"molecule": "CC(=O)Oc1c(C)c(C)c2c(c1C)CCC(C)(CCC[C@H](C)CCC[C@H](C)CCCC(C)C)O2", "note": "(stereo not given in full) [Vitamin E Acetate]", "inhibition of cell viability": "-0.0362 (inactive)"}
{"molecule": "COc1cc([C@@H]2c3cc4c(cc3[C@@H](O[C@@H]3O[C@@H]5CO[C@@H](C)O[C@H]5[C@H](O)[C@H]3O)[C@H]3COC(=O)[C@H]23)OCO4)cc(OC)c1O", "note": "[Etoposide]", "inhibition of cell viability": "0.664 (active)"}
{"molecule": "OCC1OC(OC2C(CO)OC(O)C(O)C2O)C(O)C(O)C1O", "note": "[D-Cellobiose]", "inhibition of cell viability": "-0.12 (inactive)"}
{"molecule": "Cc1c(C(=O)NCCO)[n+]([O-])c2ccccc2[n+]1[O-]", "note": "[Olaquindox]", "inhibition of cell viability": "0.00372 (inactive)"}
{"molecule": "C[C@@H]1O[C@@H](O[C@H]2[C@H](O[C@H]3CC[C@@]4(C)[C@@H](CC[C@]5(C)[C@@H]4CC=C4[C@@H]6CC(C)(C)CC[C@]6(C(=O)O[C@@H]6O[C@H](CO[C@@H]7O[C@H](CO)[C@@H](O)[C@H](O)[C@H]7O)[C@@H](O)[C@H](O)[C@H]6O)CC[C@]45C)[C@]3(C)CO)OC[C@H](O)[C@@H]2O)[C@H](O)[C@H](O[C@@H]2O[C@H](CO)[C@@H](O[C@@H]3O[C@H](CO)[C@@H](O)[C@H](O)[C@H]3O)[C@H](O)[C@H]2O)[C@H]1O", "note": "[Macranthoidin B]", "inhibition of cell viability": "0.21 (inactive)"}
{"molecule": "CC(=O)OC(C)C(C)C(=O)OCC12C3CC(C)(C)[C@H](O[C@@H]1C[C@]1(C)C3=CCC3C4(C)CCC(O[C@@H]5O[C@H](C(=O)O)[C@@H](O[C@H]6O[C@H](CO)[C@@H](O)[C@H](O)[C@H]6O)[C@H](O)[C@H]5O[C@@H]5OC[C@@H](O)[C@H](O)[C@H]5O)[C@](C)(CO)C4CCC31C)C2O", "note": "(stereo not given in full) [Sodium Aescinate]", "inhibition of cell viability": "0.524 (active)"}
{"molecule": "COC(=O)C1=CO[C@@H](O[C@@H]2O[C@H](CO)[C@@H](O)[C@H](O)[C@H]2O)[C@@H]2C(CO)=CC[C@H]12", "note": "[Geniposide]", "inhibition of cell viability": "0.00243 (inactive)"}
{"molecule": "O=C1c2c(O)cc(O)cc2OC(c2ccc(O)c(O)c2)C1O", "note": "(stereo not given) [Taxifolin (Dihydroquercetin)]", "inhibition of cell viability": "0.086 (inactive)"}
{"molecule": "OC[C@@H](O)[C@@H](O)[C@H](O)[C@@H](O)CO", "note": "[D-Sorbitol]", "inhibition of cell viability": "-0.224 (inactive)"}
{"molecule": "CCc1c2c(nc3ccc(OC(=O)N4CCC(N5CCCCC5)CC4)cc13)-c1cc3c(c(=O)n1C2)COC(=O)[C@]3(O)CC", "note": "[Irinotecan hydrochloride trihydrate]", "inhibition of cell viability": "0.311 (inactive)"}
{"molecule": "COc1c2occc2cc2ccc(=O)oc12", "note": "[8-Methoxypsoralen]", "inhibition of cell viability": "0.302 (inactive)"}
